The results in this text go back to ChEMBL document CHEMBL3988442, “University of Dundee, Small-Polar-MMV Screening Library” (2021).

The structures appear in SMILES notation.

The assay deals with T1, Methionyl-tRNA synthetase, putative (Leishmania donovani (strain BPK282A1)) (UniProt E9BF75).
T1 sequence (whole entry): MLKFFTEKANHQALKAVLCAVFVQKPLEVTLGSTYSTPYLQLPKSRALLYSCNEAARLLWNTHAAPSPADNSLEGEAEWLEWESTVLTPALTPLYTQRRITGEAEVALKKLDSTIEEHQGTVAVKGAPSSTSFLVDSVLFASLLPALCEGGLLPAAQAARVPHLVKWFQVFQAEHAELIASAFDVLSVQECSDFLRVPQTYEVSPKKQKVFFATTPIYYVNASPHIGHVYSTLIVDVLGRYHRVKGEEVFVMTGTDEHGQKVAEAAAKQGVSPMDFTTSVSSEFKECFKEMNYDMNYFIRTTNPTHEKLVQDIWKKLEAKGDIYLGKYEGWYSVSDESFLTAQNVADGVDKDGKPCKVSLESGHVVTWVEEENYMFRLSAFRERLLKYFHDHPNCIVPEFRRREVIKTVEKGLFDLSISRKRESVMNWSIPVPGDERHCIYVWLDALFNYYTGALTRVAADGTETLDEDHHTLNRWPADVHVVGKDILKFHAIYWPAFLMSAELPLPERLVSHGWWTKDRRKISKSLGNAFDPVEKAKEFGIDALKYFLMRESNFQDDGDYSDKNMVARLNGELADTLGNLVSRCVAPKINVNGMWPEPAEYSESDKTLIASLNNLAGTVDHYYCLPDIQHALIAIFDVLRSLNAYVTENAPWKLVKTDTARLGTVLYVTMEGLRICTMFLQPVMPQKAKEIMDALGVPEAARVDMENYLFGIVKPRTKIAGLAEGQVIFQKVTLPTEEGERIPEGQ
Description: Leishmania donovani Methionine tRNA synthetase (LdMetRS):v7. Dose response assay. Further details: conc 80 nM, time 150 minutes. It counts as functional.

As to `Cc1nc(N(Cc2ccncc2)CC2CCCO2)c2ccsc2n1` (stereo not given), the PXC50 (MAX_EFFECT 13.31592689) was < 4 and the PXC50 (MAX_EFFECT 17.75456919) is < 4.

Turning to `CC(=O)NCCNc1nc(-c2cccnc2)nc2sc(C)c(C)c12`, the PXC50 is < 4 (MAX_EFFECT 9.574468085) and < 4 (MAX_EFFECT 10.3626943).

Consider `Nc1nc(CSc2nnc[nH]2)nc2sc3c(c12)CCCC3`, for which the PXC50 (MAX_EFFECT 21.33333333) is < 4 and the PXC50 (MAX_EFFECT 26.98412698) is < 4.

On to `Cc1sc2nc(CN3CCOCC3)nc(NCC3CCCO3)c2c1C` (stereo not given), for which the PXC50 was < 4 (MAX_EFFECT 9.836065574) and < 4 (MAX_EFFECT 10.69518717).

Take `CCc1nc(NCCCN(C)C)c2cc(C)sc2n1`: the PXC50 runs as follows: (MAX_EFFECT 12.06030151) < 4; (MAX_EFFECT 14.98771499) < 4.

For `COc1ccc(C(=O)[C@H]2C[C@@H]2CN(Cc2ccccn2)Cc2ccccn2)cc1`, the PXC50 was < 4 (MAX_EFFECT 11.1627907) and < 4 (MAX_EFFECT 16.55011655).

For the compound `CC1CCN(c2nc3c(c(C(F)(F)F)n2)CCCCC3)CC1`, the PXC50 is, setting by setting: (MAX_EFFECT 8.396946565) < 4; (MAX_EFFECT 11.83879093) < 4.

Consider `Cc1nc(N(C)C)c2c3c(sc2n1)CCCC3`, for which the PXC50 is < 4 (MAX_EFFECT 4.166666667) and < 4 (MAX_EFFECT 4.385964912).

`COCCN(CC1CC1)c1nc(CCN)nc2sc(C)c(C)c12`: the PXC50 (MAX_EFFECT 32.65306122) is < 4 and the PXC50 (MAX_EFFECT 36.11111111) was < 4.

On to `CCc1nc(N2CCN(c3ncccn3)CC2)c2cc(C)sc2n1`, for which the PXC50 runs as follows: (MAX_EFFECT 13.86666667) < 4; (MAX_EFFECT 15.34391534) < 4.

Consider `O=C(NC1CCCC1)c1ccc2ccc(N3CCOCC3)n2c1`, for which the PXC50 (BOTTOM 3.55073469, HILLSLOPE 1.692539638, MAX_EFFECT 59.05660377, TOP 61.76844647) amounted to 4.9 and the PXC50 (BOTTOM 4.599152337, HILLSLOPE 2.687600256, MAX_EFFECT 55.70776256, TOP 54.83275802) worked out at 4.96.

Take `CN(c1ncnc2c1CCC2)C1CCCN(c2cccnn2)C1` (stereo not given): the PXC50 is, setting by setting: (MAX_EFFECT 11.7370892) < 4; (MAX_EFFECT 15.37037037) < 4.

With `Cc1ccc(-c2cc(C(F)(F)F)nc(NCCCN(C)C)n2)cc1`, the PXC50 reads like this: (MAX_EFFECT 7.446808511) < 4; (MAX_EFFECT 8.808290155) < 4.

For the compound `Cc1sc2nc(CCN)nc(N3CCS(=O)(=O)CC3)c2c1C`, the PXC50 is, setting by setting: (MAX_EFFECT 6.266318538) < 4; (MAX_EFFECT 7.049608355) < 4.

Regarding `COc1cccc(-c2cc(C(F)(F)F)nc(N3CCOCC3)n2)c1`, the PXC50 reads like this: (MAX_EFFECT 8.510638298) < 4; (MAX_EFFECT 10.3626943) < 4.

Take `Cc1nc(N2CCC(CCN3CCCC3)CC2)c2ccsc2n1`: the PXC50 was < 4 (MAX_EFFECT 38.29787234) and < 4 (MAX_EFFECT 38.86010363).

As for `Cc1cc(C)n(-c2nc(N3CCCC3)c3c4c(sc3n2)CCCC4)n1`, the PXC50 (MAX_EFFECT 18.42105263) was < 4 and the PXC50 (MAX_EFFECT 18.75) is < 4.

With `Cc1nc(N(C)CCC#N)c2c3c(sc2n1)CC(C)CC3` (stereo not given), the PXC50 by setting is: (MAX_EFFECT 3.723404255) < 4; (MAX_EFFECT 5.699481865) < 4.

Take `CCc1cc2c(NCc3ccccn3)nc(C)nc2s1`: the PXC50 is < 4 (MAX_EFFECT 3.194103194) and < 4 (MAX_EFFECT 6.030150754).

Regarding `Cc1sc2nc(CCN)nc(N3CC(N4CCCCC4)C3)c2c1C`, the PXC50 by setting is: (MAX_EFFECT 21.14882507) < 4; (MAX_EFFECT 25.06527415) < 4.

For the compound `CS(=O)(=O)N1CCN(c2ccc3ccc(C(=O)N4CCCCO4)cn23)CC1`, the PXC50 reads like this: (BOTTOM 3.408302262, HILLSLOPE 2.699207266, MAX_EFFECT 56.14035088, TOP 100.0) 4.33; (BOTTOM -1.088314762, HILLSLOPE 0.901802249, MAX_EFFECT 54.6875, TOP 100.0) 4.49.

In the case of `CN(c1ncnc2sccc12)C1CCCN(c2cccnn2)C1` (stereo not given), the PXC50 by setting is: (MAX_EFFECT 11.26760563) < 4; (MAX_EFFECT 18.33333333) < 4.

Regarding `CS(=O)(=O)N1CCN(c2ccc3ccc(C(=O)NCC(=O)N4CCOCC4)cn23)CC1`, the PXC50 (BOTTOM 0.290613171, HILLSLOPE 1.637678219, MAX_EFFECT 51.19617225, TOP 53.26483222) stood at 4.83 and the PXC50 (BOTTOM 5.655540606, HILLSLOPE 2.540340494, MAX_EFFECT 56.3071298, TOP 55.42961413) stood at 4.8.

With `CCOC(=O)c1sc2nc(C)nc(NC3CCCCC3)c2c1C`, the PXC50 was < 4 (MAX_EFFECT 13.06532663) and < 4 (MAX_EFFECT 16.95331695).

Consider `COCCNc1nc(CN2CCOCC2)nc2sc3c(c12)CCCC3`, for which the PXC50 is < 4 (MAX_EFFECT -0.877192982) and < 4 (MAX_EFFECT -1.5625).

For the compound `Cc1ncc(CNc2cnccc2CO)s1`, the PXC50 reads like this: (MAX_EFFECT 4.225352113) < 4; (MAX_EFFECT 9.814814815) < 4.

Take `CS(=O)(=O)Nc1cccc2c(=O)cc(C(=O)NCC3CCCCC3)oc12`: the PXC50 runs as follows: (MAX_EFFECT 0.797448166) < 4; (MAX_EFFECT 2.111324376) < 4.

On to `Cc1nc(N2CCN(c3ncccn3)CC2)c2c3c(sc2n1)CCC3`, for which the PXC50 runs as follows: (MAX_EFFECT 14.75409836) < 4; (MAX_EFFECT 18.71657754) < 4.

Turning to `Cc1nc(N(C)CC(=O)Nc2cc(C)on2)c2c3c(sc2n1)CCC3`, the PXC50 by setting is: (MAX_EFFECT 9.844559585) < 4; (MAX_EFFECT 10.63829787) < 4.

Take `Cc1nc(NC(Cc2ccccc2)C(=O)O)c2c3c(sc2n1)CCCC3` (stereo not given): the PXC50 by setting is: (MAX_EFFECT 23.07692308) < 4; (MAX_EFFECT 25.24509804) < 4.
